Data published in PubChem BioAssay AID1159580 (chemical genetic matrix, 2015).
Hit rate of the full screen: of about 5,500 compounds, about 2,000 (36%) were called active. Not shown: some 18% with an inconclusive outcome. Rule as the data show it: active = normalized growth mostly below about 0.91 (no sharp cut-off); inconclusive = no clear call, values can overlap the other calls; inactive = mostly above about 0.92. The list shows a part of the results.

Test: chemical genetic growth profiling, strain panel (AID 1159580);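 also: tested at 20 µM; growth read once vehicle control cultures reached saturation at 30 °C; 1 = growth at the plate median or of vehicle wells; lower values mean less growth of the strain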
Settings: growth OD

Measured: normalized growth

c1ccc(N=Nc2ccccc2)cc1
inactive: S. cerevisiae deletion strains, locus YJR066W, strain TOR1, active compounds read low 0.95 | S. cerevisiae deletion strains, locus YJR075W, strain HOC1, active compounds read low 0.98 | S. cerevisiae deletion strains, locus YKL009W, strain mrt4, active compounds read low 1 | S. cerevisiae deletion strains, locus YKL068W, active compounds read low 1.02 | S. cerevisiae deletion strains, locus YKL085W, strain MDH1 (second series), active compounds read low 1.01 | S. cerevisiae deletion strains, locus YKL085W, strain MDH1, active compounds read low 1.01 | S. cerevisiae deletion strains, locus YKL160W, strain elf1, active compounds read low 0.996 | S. cerevisiae deletion strains, locus YKL190W, strain CNB1, active compounds read low 0.993 | S. cerevisiae deletion strains, locus YKR001C, strain vps1, active compounds read low 0.979 | S. cerevisiae deletion strains, locus YKR026C, strain gcn3, active compounds read low 0.982 | S. cerevisiae deletion strains, locus YKR091W, strain srl3, active compounds read low 0.987 | S. cerevisiae deletion strains, locus YLL001W, strain dnm1, active compounds read low 0.977 | S. cerevisiae deletion strains, locus YLL026W, active compounds read low 0.986 | S. cerevisiae deletion strains, locus YLL041C, strain sdh2, active compounds read low 0.989 | S. cerevisiae deletion strains, locus YLR027C, strain aat2, active compounds read low 0.983 | S. cerevisiae deletion strains, locus YLR039C, strain RIC1, active compounds read low 0.878 | S. cerevisiae deletion strains, locus YLR058C, strain SHM2, active compounds read low 0.992 | S. cerevisiae deletion strains, locus YLR102C, strain apc9, active compounds read low 1.03 | S. cerevisiae deletion strains, locus YLR113W, strain HOG1, active compounds read low 0.978 | S. cerevisiae deletion strains, locus YLR221C, strain rsa3, active compounds read low 0.984 | S. cerevisiae deletion strains, locus YLR258W, strain gsy2, active compounds read low 0.974 | S. cerevisiae deletion strains, locus YLR262C, strain YPT6 (second series), active compounds read low 0.921 | S. cerevisiae deletion strains, locus YLR262C, strain YPT6, active compounds read low 0.887 | S. cerevisiae deletion strains, locus YLR268W, strain sec22, active compounds read low 0.988 | S. cerevisiae deletion strains, locus YLR320W, strain mms22, active compounds read low 0.993 | S. cerevisiae deletion strains, locus YLR330W, strain CHS5, active compounds read low 1.01 | S. cerevisiae deletion strains, locus YLR342W, strain FKS1 (second series), active compounds read low 0.966 | S. cerevisiae deletion strains, locus YLR342W, strain FKS1, active compounds read low 0.994 | S. cerevisiae deletion strains, locus YLR357W, strain rsc2, active compounds read low 0.97 | S. cerevisiae deletion strains, locus YLR370C, strain arc18, active compounds read low 0.996 | S. cerevisiae deletion strains, locus YLR371W, strain rom2, active compounds read low 1.02 | S. cerevisiae deletion strains, locus YLR384C, strain iki3, active compounds read low 0.973 | S. cerevisiae deletion strains, locus YLR418C, strain cdc73, active compounds read low 1 | S. cerevisiae deletion strains, locus YML016C, strain PPZ1, active compounds read low 1.01 | S. cerevisiae deletion strains, locus YML032C, strain rad52, active compounds read low 1.01 | S. cerevisiae deletion strains, locus YML120C, strain ndi1, active compounds read low 0.976 | S. cerevisiae deletion strains, locus YML124C, strain tub3, active compounds read low 1.03 | S. cerevisiae deletion strains, locus YMR058W, strain fet3, active compounds read low 0.99 | S. cerevisiae deletion strains, locus YMR078C, strain ctf18, active compounds read low 1.01 | S. cerevisiae deletion strains, locus YMR125W, strain sto1, active compounds read low 0.978 | S. cerevisiae deletion strains, locus YMR129W, active compounds read low 0.991 | S. cerevisiae deletion strains, locus YMR205C, strain PFK2, active compounds read low 0.952 | S. cerevisiae deletion strains, locus YMR223W, strain ubp8, active compounds read low 1 | S. cerevisiae deletion strains, locus YMR231W, strain pep5, active compounds read low 0.991 | S. cerevisiae deletion strains, locus YMR263W, strain SAP30, active compounds read low 0.972 | S. cerevisiae deletion strains, locus YMR307W, strain GAS1, active compounds read low 0.945 | S. cerevisiae deletion strains, locus YNL067W, strain RPL9B, active compounds read low 0.975 | S. cerevisiae deletion strains, locus YNL071W, strain lat1, active compounds read low 1 | S. cerevisiae deletion strains, locus YNL183C, strain NPR1, active compounds read low 0.904 | S. cerevisiae deletion strains, locus YNL209W, strain ssb2, active compounds read low 0.991 | S. cerevisiae deletion strains, locus YNL233W, strain BNI4, active compounds read low 0.971 | S. cerevisiae deletion strains, locus YNL248C, strain rpa49, active compounds read low 0.993 | S. cerevisiae deletion strains, locus YNL250W, strain rad50, active compounds read low 1.03 | S. cerevisiae deletion strains, locus YNL271C, strain bni1, active compounds read low 1.03 | S. cerevisiae deletion strains, locus YNL298W, strain CLA4, active compounds read low 1 | S. cerevisiae deletion strains, locus YNL307C, strain MCK1, active compounds read low 1 | S. cerevisiae deletion strains, locus YNL322C, strain KRE1 (second series), active compounds read low 0.974 | S. cerevisiae deletion strains, locus YNR049C, strain mso1, active compounds read low 0.994 | S. cerevisiae deletion strains, locus YNR052C, strain pop2, active compounds read low 1.03 | S. cerevisiae deletion strains, locus YOL006C, strain TOP1, active compounds read low 0.974 | S. cerevisiae deletion strains, locus YOL012C, strain htz1 0.782 | S. cerevisiae deletion strains, locus YOL147C, strain pex11, active compounds read low 1.02 | S. cerevisiae deletion strains, locus YOR001W, strain rrp6, active compounds read low 0.991 | S. cerevisiae deletion strains, locus YOR061W, strain CKA2, active compounds read low 1 | S. cerevisiae deletion strains, locus YOR069W, strain VPS5, active compounds read low 1 | S. cerevisiae deletion strains, locus YOR070C, strain gyp1, active compounds read low 0.985 | S. cerevisiae deletion strains, locus YOR080W, strain dia2, active compounds read low 0.974 | S. cerevisiae deletion strains, locus YOR083W, strain WHI5, active compounds read low 0.989 | S. cerevisiae deletion strains, locus YOR106W, strain vam3, active compounds read low 0.987 | S. cerevisiae deletion strains, locus YOR136W, strain idh2, active compounds read low 1.02 | S. cerevisiae deletion strains, locus YOR144C, strain elg1, active compounds read low 1.02 | S. cerevisiae deletion strains, locus YOR184W, strain ser1, active compounds read low 0.912 | S. cerevisiae deletion strains, locus YOR231W, strain MKK1, active compounds read low 0.944 | S. cerevisiae deletion strains, locus YOR265W, strain rbl2, active compounds read low 0.985 | S. cerevisiae deletion strains, locus YOR270C, strain vph1, active compounds read low 1.11 | S. cerevisiae deletion strains, locus YOR290C, strain snf2, active compounds read low 0.998 | S. cerevisiae deletion strains, locus YOR316C, strain cot1, active compounds read low 1.03 | S. cerevisiae deletion strains, locus YPL051W, strain arl3, active compounds read low 0.987 | S. cerevisiae deletion strains, locus YPL055C, strain LGE1, active compounds read low 0.995 | S. cerevisiae deletion strains, locus YPL078C, strain atp4, active compounds read low 0.979 | S. cerevisiae deletion strains, locus YPL106C, strain sse1, active compounds read low 0.98 | S. cerevisiae deletion strains, locus YPL240C, strain hsp82, active compounds read low 0.986 | S. cerevisiae deletion strains, locus YPL256C, strain CLN2, active compounds read low 0.953 | S. cerevisiae deletion strains, locus YPR119W, strain clb2, active compounds read low 1.03 | S. cerevisiae deletion strains, locus YPR141C, strain kar3, active compounds read low 1.03 | S. cerevisiae deletion strains, locus YPR163C, strain tif3, active compounds read low 1.04 | S. cerevisiae deletion strains, locus YPR167C, strain met16, active compounds read low 1.02 | S. cerevisiae deletion strains, strain wtn01, active compounds read low 1.04 | S. cerevisiae strains, strain wild type, active compounds read low 1
